{"source": "PubChem BioAssay (EPA / NIEHS)", "note": "“And” between values parts separate entries of the source, which are not always exact repeats. Identical values can stand only once. More than one record can exist for a structure, and the calls need not agree. The source made the active and inactive calls. How the source made its calls: active means hit-call score of the fitted dose curve at least 0.9, where 1 is the maximum; inactive means score below 0.9."}
{"read-out": "Interferon-inducible T-cell alpha chemoattractant (ITAC), CXCL11 (gene 6373)", "assay": "BSK_hDFCGF_ITAC: BioMAP Diversity Plus: hDFCGF Assay for Interferon-inducible T-cell alpha chemoattractant (ITAC) Biomarker Activity (AID 2284251)", "details": "primary human foreskin fibroblasts", "method": "BSK_hDFCGF is a cell-based, multiplexed-readout assay that uses foreskin fibroblast, a human skin primary cell, with measurements taken at 24 hours after chemical dosing in a 96-well plate.BSK_hDFCGF_ITAC is an assay component measured in the BSK_hDFCGF assay. It measures I-TAC antibody related to regulation of gene expression using ELISA technology.Data from the assay component BSK_hDFCGF_ITAC was analyzed at the endpoint, BSK_hDFCGF_ITAC, in the positive analysis fitting direction relative to DMSO as the negative control and baseline of activity. Using a type of binding reporter, gain or loss-of-signal activity can be used to understand protein changes. To generalize the intended target to other relatable targets, this assay endpoint is annotated to the 'cytokine' intended target family, where the subfamily is 'chemotactic factor'.\nThe levels of cell surface (or secreted, indicated by the prefix \"s\") biomarker endpoints were measured by ELISA. Overt cytotoxicity to cells in confluent adherent cultures (all systems other than the BT system) was assessed by measuring total protein levels using sulforhodamine B (SRB) staining in parallel cultures at the time of biomarker measurements, indicated as SRB endpoints. For proliferation assays for adherent cell types, individual cell types are cultured at sub-confluence and relative cell numbers quantified by SRB staining at time points optimized for each system (48 h: 3C and CASM3C systems; 72 h: BT and HDF3CGF systems; 96 h: SAg system). SRB was performed by staining cells with 0.1% SRB after fixation with 10% TCA and reading wells at 560 nm.Viability and proliferation of PBMC (T cells) was quantified by Alamar Blue reduction for the SAg and BT systems. For PBMC viability (referred to as PBMC Cytotoxicity within the assay endpoint names), cells were plated (75,000/well in a 96-well plate) and then chemical samples added for 1 h before addition of activators, SEB and TSST-1 (20 ng/mL final concentration each). Cells were incubated for 90 h. Then, Alamar Blue (20 uL/well) (Invitrogen, Cat DAL1100) was added for 6 h, and the plates were read with a fluorescence microplate reader at 546/580 nm (excitation/emission). For PBMC proliferation, cells were plated and activated as above but incubated for only 16 h prior to addition of Alamar Blue. Plates were read after 6 h."}
{"smiles": "c1ccc(OCCOc2ccccc2)cc1", "outcome": "inactive"}
{"smiles": "OCC(F)(OC(F)(F)C(F)(OC(F)(F)C(F)(F)C(F)(F)F)C(F)(F)F)C(F)(F)F", "note": "(centres undefined)", "AC50": "2.4 µM (active) and 2.03 µM (active)"}
{"smiles": "O=S(=O)(O)C(F)(F)C(F)(F)OC(F)(F)C(F)(F)F", "outcome": "inactive"}
{"smiles": "CCCO[Si](OCCC)(OCCC)OCCC", "outcome": "inactive"}
{"smiles": "C=C(C)C(=O)OCCC(F)(F)C(F)(F)C(F)(F)C(F)(F)C(F)(F)C(F)(F)C(F)(F)C(F)(F)F", "outcome": "inactive"}
{"smiles": "CC(C)(CO)CO", "outcome": "inactive"}
{"smiles": "CCn1cc(C(=O)O)c(=O)c2ccc(C)nc21", "outcome": "inactive"}
{"smiles": "O=C(O)C(F)(F)OC(F)(F)C(F)(F)OC(F)(F)C(F)(F)C(F)(F)C(F)(F)F", "AC50": "10.9 µM (active) and 17.6 µM (active)"}
{"smiles": "CCCCN(CCO)CCO", "outcome": "inactive"}
{"smiles": "CC(C)CCCC(C)(C)O", "outcome": "inactive"}
{"smiles": "C=C(F)C(=O)OC(C(F)(F)F)C(F)(F)F", "outcome": "inactive"}
{"smiles": "O=C(O)C(F)(F)C(F)(F)C(F)(F)C(F)(F)C(F)(F)C(F)(F)C(F)(F)C(F)F", "outcome": "inactive", "AC50": "12.9 µM (active)"}
{"smiles": "CC(=O)c1ccc(C)cc1", "outcome": "inactive"}
